From PubChem BioAssay (NCI) come the findings set out here.

The panel holds about 83,000 compounds, 20% with a hit somewhere; the sample as a whole holds those more often.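 Results are percent growth after 48 hours of single-concentration exposure. 100 means growth as in untreated cells, lower positive values show inhibition; negative values down to -100 show cell death.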 A number with no mark means an inactive call. The source made the active and inactive calls. How the source made its calls: active means growth percent below 10; inactive means the rest.

Among the test systems are NCI-H23 lung; NCI-H226 lung; NCI-H322M lung; HOP-62 NSCLC; NCI-H460 lung; HOP-92 NSCLC; NCI-H522 lung; A549/ATCC NSCLC; 786-0 renal; COLO 205 colon.
Assay in all cases: NCI-60 one-dose screen, 48 h (100 = growth as untreated, 0 = no growth, -100 = all killed)
What all share (conditions): 10 µM unless noted

With `COc1ccccc1N1CCN(CCn2c(=O)c3c(c4ccccc4n3C)n(C)c2=O)CC1`, the growth was 103% in the test on NCI-H23 lung; 82.9% with NCI-H226 lung; 101% with NCI-H322M lung; 107% in the test on HOP-62 NSCLC; 96.7% with NCI-H460 lung; 92.1% in the test on HOP-92 NSCLC. Besides, the growth with NCI-H522 lung is 45.2%; with A549/ATCC NSCLC it was 71.5%; in the test with 786-0 renal it was 111%; in the test on COLO 205 colon it was 100%.

Take `COc1cc(OC)c(/C=C/c2cc[n+](C)c3ccccc23)c(OC)c1`: the growth was 17.3% with NCI-H23 lung; 23.1% in the test on NCI-H226 lung; 6.52% (active) with NCI-H322M lung; 17.1% with HOP-62 NSCLC; 4.59% (active) in the test on NCI-H460 lung; -10.8% (active) in the test on HOP-92 NSCLC. The growth with NCI-H522 lung was -35.3% (active); with A549/ATCC NSCLC it was 8.24% (active); with 786-0 renal, 26.1%; in the test on COLO 205 colon, -83.9% (active).

Consider `NC1=CC(=O)C(=O)c2ccccc21`, for which the growth with NCI-H23 lung was 72.7%; in the test with NCI-H226 lung, 98.1%; in the test on NCI-H322M lung, 102%; in the test with HOP-62 NSCLC it was 98.2%; with NCI-H460 lung, 106%; in the test with HOP-92 NSCLC, 106%. In addition, the growth in the test with NCI-H522 lung is 80.6%; with A549/ATCC NSCLC, 112%; in the test on 786-0 renal it was 92.8%; in the test on COLO 205 colon it was 117%.

Take `COc1ccc2nc3cc(Cl)ccc3c(NCCNCC(O)CO)c2c1` (stereo not given): the growth in the test on NCI-H23 lung is 23.6%; in the test on NCI-H226 lung, 43.1%; in the test on NCI-H322M lung, 20.6%; with HOP-62 NSCLC, 31.5%; in the test on NCI-H460 lung, 0.301% (active); in the test with HOP-92 NSCLC, 13.1%. Moreover, the growth with NCI-H522 lung was 3.19% (active); with A549/ATCC NSCLC, 14.6%; with 786-0 renal, 29.3%; in the test on COLO 205 colon, 0.893% (active).

For `Cc1cc(Nc2nc(N3CCOCC3)nc3ccccc23)n[nH]1`, the growth was 80.5% with NCI-H23 lung; 57.7% with NCI-H226 lung; 65.8% with NCI-H322M lung; 78% with HOP-62 NSCLC; 68.9% in the test on NCI-H460 lung; 60.7% with HOP-92 NSCLC. The growth in the test with NCI-H522 lung is 40.2%; in the test on A549/ATCC NSCLC it was 53.3%; with 786-0 renal, 49.9%; with COLO 205 colon, 65.4%.

As to `O=C(COc1cccc(/C=C2/Oc3ccccc3C2=O)c1)Nc1nccs1`, the growth was 61.6% in the test on NCI-H23 lung; 99.3% in the test with NCI-H226 lung; 95.7% in the test with NCI-H322M lung; 93.3% with HOP-62 NSCLC; 103% with NCI-H460 lung; -51.4% (active) with HOP-92 NSCLC. Further, the growth with NCI-H522 lung is -9.74% (active); with A549/ATCC NSCLC, 88.2%; with 786-0 renal it was 90.7%; in the test with COLO 205 colon, 235%.

As to `O=C([C@@H](COCc1ccccc1)N1C(=O)[C@@H](N2C(=O)OC[C@@H]2c2ccccc2)[C@H]1/C=C/c1ccccc1)N1CCC(CCN2CCCCC2)CC1`, the growth in the test on NCI-H23 lung was 87%; in the test on NCI-H226 lung, 93.8%; in the test on NCI-H322M lung it was 83.2%; with HOP-62 NSCLC, 77.8%; in the test on NCI-H460 lung it was 94.2%; in the test with HOP-92 NSCLC it was 76.1%. Moreover, the growth in the test with NCI-H522 lung is 57.1%; in the test with A549/ATCC NSCLC, 75.4%; in the test on 786-0 renal, 83.3%; in the test on COLO 205 colon, 65.1%.

With `CC(=O)C1=C(O)C=C2Oc3c(C(=O)/C=C/c4c(Cl)cccc4Cl)c(O)c(C)c(O)c3[C@]2(C)C1=O`, the growth in the test with NCI-H23 lung was -37.9% (active); in the test on NCI-H226 lung, -41.2% (active); in the test on NCI-H322M lung, -25.9% (active); with HOP-62 NSCLC, -48.6% (active); in the test with NCI-H460 lung, 0.581% (active); with HOP-92 NSCLC it was -24.9% (active). For the same compound, the growth in the test with NCI-H522 lung was -30.4% (active); in the test on A549/ATCC NSCLC it was -46.1% (active); in the test with 786-0 renal, -39.3% (active); in the test with COLO 205 colon it was -59.1% (active).

For `Nc1cc(O)cc2cccnc12`, the growth is 53.1% in the test with NCI-H23 lung; 94.4% with NCI-H226 lung; 104% with NCI-H322M lung; 86.6% in the test with HOP-62 NSCLC; 67.6% in the test with NCI-H460 lung; 103% in the test on HOP-92 NSCLC. For the same compound, the growth in the test on NCI-H522 lung is 50.6%; with A549/ATCC NSCLC, 86.3%; with 786-0 renal, 105%; in the test with COLO 205 colon, 113%.

For the compound `O=C(O)c1ccccc1Nc1cccc(S(F)(F)(F)(F)F)c1`, the growth is 96.8% in the test on NCI-H23 lung; 88.9% in the test with NCI-H226 lung; 101% in the test with NCI-H322M lung; 88.4% in the test with HOP-62 NSCLC; 102% in the test with NCI-H460 lung; 96.1% in the test with HOP-92 NSCLC. Further, the growth was 61.9% with NCI-H522 lung, 84.2% in the test on A549/ATCC NSCLC, 110% with 786-0 renal and 104% in the test with COLO 205 colon.

As for `CS(=O)(CCCCN=C=S)=NC(=O)c1c(F)c(F)c(F)c(F)c1F` (stereo not given), the growth in the test with NCI-H23 lung is 96.7%; with NCI-H226 lung, 99.6%; with NCI-H322M lung, 108%; in the test on HOP-62 NSCLC, 111%; with NCI-H460 lung it was 88.4%; in the test on HOP-92 NSCLC, 107%. The growth in the test on NCI-H522 lung is 57%; with A549/ATCC NSCLC, 80.3%; in the test with 786-0 renal it was 89%; in the test on COLO 205 colon, 89.4%.

As for `CCCCNC(=O)NS(=O)(=O)c1ccc(N2N=C(c3cc(C)ccc3C)CC2c2cc(OC)c(OC)c(OC)c2)cc1` (stereo not given), the growth in the test on NCI-H23 lung is -26.1% (active); in the test with NCI-H226 lung, 75.2%; in the test with NCI-H322M lung, 66.7%; in the test on HOP-62 NSCLC it was 53.8%; with NCI-H460 lung, 57.5%; in the test with HOP-92 NSCLC it was 62.4%. Further, the growth in the test with NCI-H522 lung is 53.7%; with A549/ATCC NSCLC it was 32.6%; in the test with 786-0 renal, 47.9%; in the test with COLO 205 colon, 44.7%.

Turning to `COc1ccc(C(=O)c2sc3nc4c(c(C(F)(F)F)c3c2N)CN(C(C)=O)CC4)cc1OC`, the growth with NCI-H23 lung was 90.5%; in the test with NCI-H226 lung, 78.2%; in the test with NCI-H322M lung, 93.1%; with HOP-62 NSCLC it was 87%; with NCI-H460 lung, 95.8%; in the test on HOP-92 NSCLC, -0.986% (active). Moreover, the growth was 78.5% with NCI-H522 lung, 91% in the test with A549/ATCC NSCLC, 91.9% with 786-0 renal and 92.4% with COLO 205 colon.

On to `COc1ccc(S(=O)(=O)NCCNc2nccc(-c3c(-c4cccc([N+](=O)[O-])c4)nc4sccn34)n2)cc1`, for which the growth in the test on NCI-H23 lung is 93.1%; in the test with NCI-H226 lung it was 82.2%; with NCI-H322M lung, 97.5%; in the test with HOP-62 NSCLC, 99.3%; in the test with NCI-H460 lung, 87.3%; in the test with HOP-92 NSCLC it was 87.5%. The growth was 86% in the test with NCI-H522 lung, 80.2% in the test with A549/ATCC NSCLC, 87.9% in the test with 786-0 renal and 95.1% in the test on COLO 205 colon.
